From PubChem BioAssay (NCATS) come the findings set out here.

Results filed as inconclusive are left out. A number with no mark means an inactive call. The source made the active and inactive calls. Calls follow the shape of the dose curve; as a rule, active = well fitted curve in the direction sought with a large enough effect; inconclusive = small, poorly fitted or top-dose-only effect, or another doubt; inactive = no such curve, though single readings can be large; an effect the other way counts as inactive or inconclusive.

The nature of assay [1]: Quantitative highthroughput screen to assess conditional lethalithy of NOMO1 cells grown in RPMI1640 with untreated serum (RPMI+s) (AID 1963876). Also: nearly all actives have a fitted effect of over 35% in size. Also: potency is read from the fitted curve at half-maximal effect.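 As to viability: 100% = DMSO wells and 0% = empty wells without cells.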 In short, it runs like this:
(§1)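 Each medium arm—HPLM with 10% dialyzed FBS, or RPMI1640 with 5 mM glucose and 10% untreated or dialyzed FBS—was screened against an 11-point, 3-fold compound titration for 48 h at 37 °C, with CellTiter-Glo luminescence as endpoint.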

The nature of assay [2]: Quantitative highthroughput screen to assess conditional lethalithy of NOMO1 cells grown in RPMI1640 with dialyzed fetal bovine serum (RPMI+ds) (AID 1963877). Also: nearly all actives have a fitted effect of over 30% in size. Also: potency is read from the fitted curve at half-maximal effect.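 As to viability: series mostly up to about 46 µM; 100% = DMSO control wells and 0% = empty wells.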 In short, it runs like this: as §1
Assay [3] in a line: Quantitative highthroughput screen to assess conditional lethalithy of NOMO1 cells grown in Human Plasma-Like Medium with dialyzed fetal bovine serum (HPLM+ds) (AID 1963878). Also: nearly all actives have a fitted effect of over 35% in size. Also: potency is read from the fitted curve at half-maximal effect.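 As to viability: 100% = DMSO wells and 0% = empty wells on each plate.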 In short, it runs like this: as §1
Assay [4] can be described thus: Quantitative highthroughput screen to assess conditional lethalithy of SEM cells grown in Human Plasma-Like Medium with dialyzed fetal bovine serum (HPLM+ds) (AID 1963882). Also: nearly all actives have a fitted effect of over 35% in size. Also: potency is read from the fitted curve at half-maximal effect. As to viability: series mostly up to about 46 µM. Put shortly: as §1
A short description of assay [5]: Quantitative highthroughput screen to assess conditional lethalithy of SEM cells grown in RPMI1640 with unreated serum (RPMI+s) (AID 1963883). Also: nearly all actives have a fitted effect of over 35% in size. Also: potency is read from the fitted curve at half-maximal effect.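 As to viability: 100% = DMSO wells and 0% = empty wells without cells.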 In short, it runs like this: as §1
Assay [6] can be described thus: Quantitative highthroughput screen to assess conditional lethalithy of SEM cells grown in RPMI1640 with dialyzed fetal bovine serum (RPMI+ds) (AID 1963884). Also: nearly all actives have a fitted effect of over 35% in size. Also: potency is read from the fitted curve at half-maximal effect.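 As to viability: series mostly up to about 46 µM; 100% = DMSO control wells and 0% = empty wells without cells.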 Put shortly:
as §1

A short description of assay [7]: Cellular viability qHTS for adrenocortical cancer (ACC) cell line SW-13 (AID 1963989).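 Also: cells grown in serum-free medium with ITS supplement; % is scaled to controls: 0 for no effect and ±100 for the full control effect; nearly all actives have a fitted effect of over 65% in size.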 The conditions noted are these: SW-13 ACC cells viability, CellTiter-Glo, 48 h; activity (max response): hits give low values. Put shortly: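 Luminescent ATP read-out (CellTiter-Glo, 20 min at room temperature) measured metabolically competent SW-13 cells after 48 h compound treatment. Final concentrations spanned up to 46 uM; bortezomib served as positive control.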

The nature of assay [8]: Cellular viability qHTS for adrenocortical cancer (ACC) cell line NCI-H295R (AID 1963990).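 Also: 0% = DMSO only wells and -100% = full killing with cytotoxic reference compound; nearly all actives have a fitted effect of over 60% in size.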 In short, it runs like this:
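IC50 and maximal efficacy derive from four-parameter logistic modelling of titration curves, with reads scaled between DMSO-only wells (0%) and doxorubicin hydrochloride (100% inhibition). Compounds spanned up to 46 uM over 48 h.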

Assay [9] can be described thus: Quantitative highthroughput screen to assess conditional lethalithy of P12 Ichikawa cells grown in Human Plasma-Like Medium with dialyzed fetal bovine serum (HPLM+ds) (AID 1963879). Also: nearly all actives have a fitted effect of over 35% in size. Also: potency is read from the fitted curve at half-maximal effect. As to viability: series mostly up to about 46 µM. The conditions noted are these: Potency: viability. In short, it runs like this:
as §1

Assay [10] is described as follows: Quantitative highthroughput screen to assess conditional lethalithy of P12 Ichikawa cells grown in RPMI1640 with dialyzed fetal bovine serum (RPMI+ds) (AID 1963880). Also: nearly all actives have a fitted effect of over 35% in size. Also: potency is read from the fitted curve at half-maximal effect.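 As to viability: 100% = DMSO wells and 0% = empty wells on each plate.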 Conditions: Potency: P12-Ichikawa viability. Put shortly: as §1
Assay [11] can be described thus: Quantitative highthroughput screen to assess conditional lethalithy of P12 Ichikawa cells grown in RPMI1640 with untreated serum (RPMI+s) (AID 1963881). Also: nearly all actives have a fitted effect of over 35% in size. Also: potency is read from the fitted curve at half-maximal effect.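 As to viability: series mostly up to about 46 µM; 100% = DMSO wells and 0% = empty wells without cells.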 The conditions noted are these: Potency: viability. Put shortly:
as §1

Take `C[C@]12CCC(=O)C=C1CC[C@@H]1[C@H]2[C@@H](O)C[C@@]2(C)[C@H]1CC[C@]2(O)C(=O)CO`: the Potency entry in assay [1], in [2], in assay [3] and in assay [4] was “inactive” each time.

Take `COc1ccc2ccc(=O)oc2c1CC=C(C)C`: the Potency result in assay [1], in assay [2], in [3] and in assay [4] was “inactive” in each case.

Turning to `CNC(=O)[C@H](CC1=CN=C2C=CCC=C12)NC(=O)[C@@H](CC(=O)NO)CC(C)C`, the results for the Potency in assay [1], in [2] and in assay [3] were 8.33 µM (active), 8.33 µM (active) and 5.9 µM (active), respectively. Also, the Potency result in assay [4], in assay [5] and in assay [6] was “inactive” in each case.

On to `CC(C)(C)NC(=O)[C@H]1CN(Cc2cccnc2)CCN1C[C@@H](O)C[C@@H](Cc1ccccc1)C(=O)N[C@H]1c2ccccc2C[C@H]1O`, for which the Potency entry in assay [1], in assay [2], in assay [3] and in [4] was “inactive” throughout.

On to `CCCCCCCN(CC)CCCC(O)c1ccc(NS(C)(=O)=O)cc1` (configuration not stated), for which the Potency entry in assay [1], in assay [2], in [3] and in [8] was “inactive” in each case. The activity (max response) in assay [7] is -11.3%.

For the molecule `O=C(O)C1=CO[C@@H](O[C@@H]2O[C@H](CO)[C@H](O)[C@H](O)[C@H]2O)[C@@H]2C(CO)=CC[C@H]12`, the Potency entry in assay [1], in [2], in [9], in assay [10], in assay [11] and in assay [4] was “inactive” throughout. For the same molecule, the Potency entry in assay [5] and in assay [6] was “inactive” in each case.

As for `NC(=O)c1nnn(Cc2cc(Cl)c(C(=O)c3ccc(Cl)cc3)c(Cl)c2)c1N`, the Potency result in assay [1], in [2], in assay [3] and in [4] was “inactive” in each case.

As to `C[C@@H]1[C@H](C)CC[C@]2(C(=O)O)CC[C@]3(C)C(=CC[C@@H]4[C@@]5(C)C[C@@H](O)[C@H](O)[C@@](C)(CO)[C@H]5CC[C@]43C)[C@@H]12`, the Potency result in [1], in assay [2], in assay [9], in [10] and in [11] was “inactive” each time.

Take `Nc1ccn([C@@H]2O[C@H](CO)[C@H](O)C2(F)F)c(=O)n1`: the Potency was 0.0833 µM (active) in [1]; 0.0833 µM (active) in assay [2]; 0.0833 µM (active) in assay [9]; 0.0526 µM (active) in [10]; 0.0743 µM (active) in [11]; 0.0118 µM (active) in assay [4]. In addition, the Potency is 0.0166 µM (active) in [5] and 0.0059 µM (active) in assay [6].

Consider `Clc1ccc2c(N3CCN(CCCN4CCN(c5ccnc6cc(Cl)ccc56)CC4)CC3)ccnc2c1`, for which the Potency entry in assay [1], in assay [2] and in assay [3] was “inactive” in each case. In assay [5], the Potency is 7.24 µM (active).

`COc1cc(N2CCN(C)CC2)ccc1Nc1nc(N)c(C(=O)c2c(Cl)cccc2Cl)s1`: the Potency entry in assay [1], in assay [2] and in assay [3] was “inactive” throughout. In addition, the Potency in assay [5] and in assay [6] was 20.9 µM (active) in each case.

For the molecule `CCOc1cc(C(C)(C)C)ccc1C1=N[C@@](C)(c2ccc(Cl)cc2)[C@@](C)(c2ccc(Cl)cc2)N1C(=O)N1CCN(CC(=O)N2CCOCC2)CC1`, the Potency entry in [1], in assay [2], in assay [9], in assay [10], in assay [11] and in assay [4] was “inactive” in each case. Moreover, the Potency in [5] was 6.6 µM (active); in assay [6], 5.88 µM (active).

In the case of `Nc1ncn([C@@H]2O[C@H](CO)[C@@H](O)[C@@H]2O)c(=O)n1`, the Potency in assay [1] was 16.6 µM (active); in [2] it was 7.43 µM (active); in assay [3] it was 16.6 µM (active); in assay [4], 9.35 µM (active); in assay [5] it was 10.5 µM (active); in assay [6], 4.69 µM (active).

For the molecule `CON=C(C(=O)N[C@@H]1C(=O)N2C(C(=O)O)=C(Cn3ccc(=N)n3CCO)CS[C@H]12)c1csc(N)n1`, the Potency result in [1], in assay [2], in [9], in assay [10], in assay [11] and in [4] was “inactive” each time. The Potency result in [5] and in [6] was “inactive” throughout.

Consider `CC1(C)[C@H](O[C@H]2O[C@H](C(=O)O)[C@@H](O)[C@H](O)[C@H]2O[C@@H]2O[C@H](C(=O)O)[C@@H](O)[C@H](O)[C@H]2O)CC[C@@]2(C)[C@H]1CC[C@]1(C)[C@H]2C(=O)C=C2[C@H]3C[C@@](C)(C(=O)O)CC[C@]3(C)CC[C@]21C`, for which the Potency entry in assay [1], in assay [2], in [9], in assay [10], in assay [11] and in assay [4] was “inactive” each time. Moreover, the Potency result in [5] and in [6] was “inactive” each time.

For the molecule `CC=C(C(=CC)c1ccc(O)cc1)c1ccc(O)cc1`, the Potency entry in assay [1], in assay [2], in assay [9], in assay [10], in [11] and in assay [4] was “inactive” each time.

As for `COc1ccc(-c2oc3c(CC=C(C)C)c(OC4O[C@H](CO)[C@@H](O)[C@H](O)[C@@H]4O)cc(O)c3c(=O)c2OC2O[C@@H](C)[C@H](O)[C@@H](O)[C@@H]2O)cc1` (some centres not stated), the Potency result in assay [1], in assay [2] and in assay [10] was “inactive” throughout. In addition, the Potency is 18.7 µM (active) in assay [4], 13.2 µM (active) in assay [5] and 18.7 µM (active) in assay [6].

For `NC(=O)C1CCCc2c1[nH]c1ccc(Cl)cc21` (configuration not stated), the Potency in [1] is 8.33 µM (active); in [2] it was 8.33 µM (active); in assay [4], 2.35 µM (active); in assay [5] it was 5.26 µM (active); in [6], 4.18 µM (active). Further, the activity (max response) in assay [7] was -13.4%. In addition, the Potency result in assay [8] was “inactive”.

In the case of `COc1cc(NC(=O)c2ccc(-c3ccc(Cl)cc3)o2)cc(OC)c1`, the Potency was 1.87 µM (active) in [1] and 2.35 µM (active) in [2]. The Potency result in assay [10], in assay [11], in [4], in assay [5] and in assay [6] was “inactive” in each case.

In the case of `CC(=O)O[C@]1(C(C)=O)CC[C@@H]2[C@@H]3C[C@H](C)C4=CC(=O)CC[C@]4(C)[C@H]3CC[C@@]21C`, the Potency result in [1], in [2], in [9], in assay [10], in assay [4] and in assay [5] was “inactive” each time. Also, the Potency result in [6] is “inactive”.

In the case of `Cc1ccc([C@@H]2O[C@H](CO)[C@@H](O)[C@H](O)[C@@H]2O)cc1Cc1ccc(-c2ccc(F)cc2)s1`, the Potency result in assay [1], in [2] and in [4] was “inactive” throughout.

As to `Cc1[nH]c(C=C2C(=O)Nc3ccc(S(=O)(=O)Cc4c(Cl)cccc4Cl)cc32)c(C)c1C(=O)N1CCC[C@H]1CN1CCCC1`, the Potency result in assay [1], in [2], in assay [9] and in [11] was “inactive” in each case. The Potency in assay [4] was 2.35 µM (active).

As for `C[C@@H](O)[C@H]1C(=O)N2C(C(=O)OCOC(=O)C(C)(C)C)=C(SC3CN(C4=NCCS4)C3)[C@H](C)[C@H]12`, the Potency result in [1], in assay [4] and in [6] was “inactive” in each case. The Potency in assay [2] is 7.43 µM (active).
